The source made the active and inactive calls.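 The calls were made as follows, unless noted: active = binding below the plate cutoff, the plate median minus 3 SD, with a reading above zero; inconclusive = below the plate cutoff but reading exactly zero; inactive = the rest.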
Experiments:
[1] = reduced mouse 2C T cell binding to pMHC/ICAM-1 vesicles – MLPCN validation set, flow cytometry, LFA-1/ICAM-1 modulator project, pilot screen (AID 2523;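 active = response below a set limit, under 55% cells CD8-positive and vesicle-bound, and CD8 cells' 90th-percentile brightness under 279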;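 as to vesicle binding response: mean PE anti-B7-1 fluorescence of CD8+ cells relative to row control; 100% = QL9-loaded vesicles with DMSO vehicle in the same plate row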); conditions: 2C mouse CD8+ T cells, at 7 µM, stronger effect = lower value; double positive events: measured here: CD8+/vesicle+ event percentage
[2] = target: Integrin beta-1 (Homo sapiens) + Integrin alpha-4 (Homo sapiens) (UniProt P13612+P05556); test: alpha4beta1 integrin LIBS antibody binding reduction – U937 cells, HUTS-21 mAb, flow cytometry, validation set, VLA-4 allosteric modulator project, pilot screen (AID 2674;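 active = inhibition above 50%, about 3 SD of the validation set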;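 also: antibody binding induced by the VLA-4 ligand LDV present at three times its Kd; 0% = LDV ligand with antibody and no compound and 100% = antibody without LDV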); conditions: HUTS-21 LIBS mAb binding, at 6.7 µM, stronger effect = higher value, binding induced by LDV ligand
[3] = calorie-restriction mimetic ROS inhibitors, yeast – validation compound set, pilot screen (AID 2706;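 active = superoxide response below 65% of plate, a cut near 3 SD across the whole screen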;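 also: yeast exposed to compound for one week at 30 degrees C before staining; 100% = mean of all compound wells on the same plate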); conditions: S. cerevisiae aging, superoxide DHE fluorescence; at 10 µM, stronger effect = lower value
[4] = target: Beta-adrenergic receptor kinase 1 (Homo sapiens) (UniProt P25098); test: GRK2 binders displacing RNA aptamer, biochemical, validation, human GRK2, bead flow cytometry (AID 488806;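 active = aptamer binding inhibition above 30%, about 3 SD of noise from non-fluorescent compounds; inactive = inhibition at or below 30%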); conditions: bead-bound GRK2, FAM-aptamer displacement, at 10 µM, stronger effect = higher value
[5] = target: Beta-2 adrenergic receptor (Homo sapiens) (UniProt P07550); test: agonist-induced loss of surface beta2AR – cell-based, FAP fluorogen, flow cytometry, validation set, pilot screen (AID 504459;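 active = percent response above 42, roughly 3 SD of non-fluorescent test compounds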;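 also: agonist-driven loss of surface beta2AR via internalization measured by FAP dye flow cytometry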); conditions: Am2.2-beta2AR cells, at 10 µM, stronger effect = higher value
[6] = target: AP-2 complex subunit beta (Homo sapiens) (UniProt P63010); test: beta-arrestin/AP2 interaction blockers – biochemical, validation set, GST-AP2 beads, flow cytometry, pilot screen (AID 504541;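 active = inhibition above 54%, about 3 SD of non-fluorescent compounds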;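 also: AP2 carries R879A mutation and is captured from E. coli lysate; bead-bound FITC arrestin peptide fluorescence measuring arrestin peptide binding to AP2; 0% = DMSO wells and 100% = excess unlabeled arrestin peptide control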); conditions: FITC arrestin peptide, at 10 µM, stronger effect = higher value, AP2 beta2 appendage fragment, R879A mutant
[7] = cytosolic pH regulators acting via V-ATPase – S. cerevisiae, pHLuorin, HTS validation (AID 504600; in the data active = response above about 15%;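 also: plate controls were DMSO for no effect and reference compound for full effect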); conditions: V-ATPase proton transport, at 10 µM, stronger effect = higher value
[8] = tested on: anti-desmoglein-3 scFv antibody binding to human DSG3; test: blockers of pathogenic pemphigus antibody–desmoglein-3 binding – biochemical, validation compound set, bead-based, flow cytometry, pilot screen (AID 588368); conditions: Protein G beads, DSG3-Fc, scFv-GFP binding, at 10 µM, stronger effect = lower value;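 also: signal is the median channel fluorescence of bead-bound GFP antibody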
[9] = Nile Red efflux blockade in pump-expressing yeast – validation compound set, multiplex, phenotypic, pilot screen (AID 588506;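 active = efflux inhibition above 0.42, the validation set average plus 4 SD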;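 also: Nile Red retained in cells so higher fluorescence means more efflux inhibition; 0 = negative control wells and 1 = enniatin B 25 µM full block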); conditions: S. cerevisiae pump-expressing triplex, Nile Red efflux flow cytometry; at 10 µM; stronger effect = higher value; the pumps come from Candida albicans
[10] = target: ATP-binding cassette sub-family B member 6 (Homo sapiens) (UniProt Q9NP58); test: blockers of ABCB6-driven porphyrin uptake – K562-ABCB6 cells, flow cytometry, validation set, pilot screen (AID 588550;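 active = inhibition above the screen-wide mean plus 3 SD, about 51%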;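 also: 0% = DMSO wells and 100% = benzethonium chloride 70 µM positive control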); conditions: K562-ABCB6 porphyrin accumulation, 1 h, at 10 µM, stronger effect = higher value
[11] = AML differentiation inducers, ER-HoxA9 marrow cells – cell-based, GFP/MAC1 double positive, flow cytometry, validation set, primary screen (AID 588685;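 active = differentiation response of at least 50%, scaled between solvent and reference control, from cells with both markers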;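 also: compound exposure lasts four days before antibody staining and flow analysis; 0% = DMSO wells and 100% = 5 µM fulvestrant positive control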); conditions: stronger effect = higher value, normalized: vehicle 0, fulvestrant 100
[12] = hit retest on RPL19A-GFP reporter strain – cell-based, S. cerevisiae, flow cytometry, cherry picks, mother/daughter gates, confirmation (AID 2270;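 active = GFP response below 50% of the DMSO control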); conditions: 3 h, at 10 µM, stronger effect = lower value, 100 = same GFP as DMSO wells
[13] = yeast TOR pathway reporter LAP4-GFP change – cell-based, cherry picks, flow cytometry, mother/daughter gates, confirmation (AID 2271;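 active = GFP response above 150% of the DMSO control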;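 also: ratio of sample to DMSO plate mean so 100% equals DMSO level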); conditions: S. cerevisiae LAP4-GFP strain, 3 h, at 10 µM, stronger effect = higher value, 100 means same as DMSO control
[14] = TOR pathway reporter MEP2-GFP, retest of hits – S. cerevisiae, flow cytometry GFP, cherry picks, confirmation (AID 2272;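 active = GFP response above 150% of the DMSO control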;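 also: ratio of well signal to plate DMSO mean so 100% equals DMSO level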); conditions: S. cerevisiae MEP2-GFP strain, 3 h, at 10 µM, stronger effect = higher value
[15] = yeast AGP1-GFP fluorescence change, single-dose – cell-based, flow cytometry, S. cerevisiae, cherry picks, confirmation (AID 2273;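 active = GFP response above 150% of the DMSO level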;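 also: median GFP channel fluorescence over the whole cell population gate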); conditions: S. cerevisiae AGP1-GFP strain, 3 h, at 10 µM
[16] = TOR pathway CIT2 reporter hit retest – S. cerevisiae, GFP fusion, cherry picks, mother/daughter gates, confirmation (AID 2274;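 active = GFP response above 150% of the DMSO level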); conditions: S. cerevisiae CIT2-GFP strain, flow cytometry, 3 h; at 10 µM; stronger effect = higher value

Sequence of Beta-2 adrenergic receptor (Homo sapiens) (P07550 whole entry, looked up): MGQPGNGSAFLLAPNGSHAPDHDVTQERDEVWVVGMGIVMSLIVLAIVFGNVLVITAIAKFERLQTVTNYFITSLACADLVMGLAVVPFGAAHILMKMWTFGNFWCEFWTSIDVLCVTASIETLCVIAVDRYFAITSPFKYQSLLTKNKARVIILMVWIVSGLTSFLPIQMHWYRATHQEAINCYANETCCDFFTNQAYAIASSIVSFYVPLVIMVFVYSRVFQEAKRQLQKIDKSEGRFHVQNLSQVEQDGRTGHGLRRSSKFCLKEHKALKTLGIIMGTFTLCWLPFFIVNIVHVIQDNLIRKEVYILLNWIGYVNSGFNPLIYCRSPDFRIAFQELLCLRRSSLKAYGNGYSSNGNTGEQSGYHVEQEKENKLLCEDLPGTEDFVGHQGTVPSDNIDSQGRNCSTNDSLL
Sequence of Beta-adrenergic receptor kinase 1 (Homo sapiens) (P25098 whole entry, looked up): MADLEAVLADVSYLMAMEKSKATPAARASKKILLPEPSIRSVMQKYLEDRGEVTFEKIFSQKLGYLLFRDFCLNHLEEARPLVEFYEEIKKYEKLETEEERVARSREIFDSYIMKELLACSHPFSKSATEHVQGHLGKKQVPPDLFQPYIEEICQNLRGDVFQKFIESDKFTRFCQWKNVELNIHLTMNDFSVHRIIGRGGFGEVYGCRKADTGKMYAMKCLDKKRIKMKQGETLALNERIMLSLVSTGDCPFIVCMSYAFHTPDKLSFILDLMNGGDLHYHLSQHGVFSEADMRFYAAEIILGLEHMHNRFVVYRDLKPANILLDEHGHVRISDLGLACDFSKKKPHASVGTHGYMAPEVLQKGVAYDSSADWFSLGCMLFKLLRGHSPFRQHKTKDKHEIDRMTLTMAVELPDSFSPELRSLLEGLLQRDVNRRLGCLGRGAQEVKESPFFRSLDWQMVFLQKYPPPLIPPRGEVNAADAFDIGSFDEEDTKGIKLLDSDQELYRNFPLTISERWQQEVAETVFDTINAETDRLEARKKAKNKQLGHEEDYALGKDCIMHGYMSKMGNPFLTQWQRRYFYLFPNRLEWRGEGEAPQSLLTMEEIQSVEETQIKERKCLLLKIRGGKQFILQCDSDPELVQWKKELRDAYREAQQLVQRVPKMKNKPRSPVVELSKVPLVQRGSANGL
Sequence of ATP-binding cassette sub-family B member 6 (Homo sapiens) (Q9NP58 whole entry, looked up): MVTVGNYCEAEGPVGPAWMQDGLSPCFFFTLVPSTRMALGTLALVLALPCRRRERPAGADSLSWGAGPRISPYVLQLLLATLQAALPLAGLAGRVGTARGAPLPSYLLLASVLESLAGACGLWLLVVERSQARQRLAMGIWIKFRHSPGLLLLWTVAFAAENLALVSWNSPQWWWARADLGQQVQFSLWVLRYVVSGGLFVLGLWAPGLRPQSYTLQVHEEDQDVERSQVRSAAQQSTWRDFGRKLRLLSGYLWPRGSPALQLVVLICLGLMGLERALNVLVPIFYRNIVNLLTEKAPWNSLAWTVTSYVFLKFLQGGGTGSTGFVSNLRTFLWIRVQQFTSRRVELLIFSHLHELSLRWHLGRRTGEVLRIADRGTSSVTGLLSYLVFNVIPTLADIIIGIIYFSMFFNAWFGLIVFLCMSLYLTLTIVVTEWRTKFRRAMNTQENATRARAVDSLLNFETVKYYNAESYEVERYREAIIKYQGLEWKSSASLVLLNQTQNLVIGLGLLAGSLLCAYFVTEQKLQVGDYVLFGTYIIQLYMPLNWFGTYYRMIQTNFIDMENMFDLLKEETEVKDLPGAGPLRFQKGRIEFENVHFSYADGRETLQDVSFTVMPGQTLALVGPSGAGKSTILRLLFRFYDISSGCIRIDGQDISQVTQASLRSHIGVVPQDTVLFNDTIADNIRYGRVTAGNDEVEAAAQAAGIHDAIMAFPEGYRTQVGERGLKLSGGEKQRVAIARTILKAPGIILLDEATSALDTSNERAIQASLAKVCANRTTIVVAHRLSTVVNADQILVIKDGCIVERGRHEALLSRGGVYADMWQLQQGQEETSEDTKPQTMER
Sequence of AP-2 complex subunit beta (Homo sapiens) (P63010 whole entry, looked up, the tested form may be a part, one chain of several): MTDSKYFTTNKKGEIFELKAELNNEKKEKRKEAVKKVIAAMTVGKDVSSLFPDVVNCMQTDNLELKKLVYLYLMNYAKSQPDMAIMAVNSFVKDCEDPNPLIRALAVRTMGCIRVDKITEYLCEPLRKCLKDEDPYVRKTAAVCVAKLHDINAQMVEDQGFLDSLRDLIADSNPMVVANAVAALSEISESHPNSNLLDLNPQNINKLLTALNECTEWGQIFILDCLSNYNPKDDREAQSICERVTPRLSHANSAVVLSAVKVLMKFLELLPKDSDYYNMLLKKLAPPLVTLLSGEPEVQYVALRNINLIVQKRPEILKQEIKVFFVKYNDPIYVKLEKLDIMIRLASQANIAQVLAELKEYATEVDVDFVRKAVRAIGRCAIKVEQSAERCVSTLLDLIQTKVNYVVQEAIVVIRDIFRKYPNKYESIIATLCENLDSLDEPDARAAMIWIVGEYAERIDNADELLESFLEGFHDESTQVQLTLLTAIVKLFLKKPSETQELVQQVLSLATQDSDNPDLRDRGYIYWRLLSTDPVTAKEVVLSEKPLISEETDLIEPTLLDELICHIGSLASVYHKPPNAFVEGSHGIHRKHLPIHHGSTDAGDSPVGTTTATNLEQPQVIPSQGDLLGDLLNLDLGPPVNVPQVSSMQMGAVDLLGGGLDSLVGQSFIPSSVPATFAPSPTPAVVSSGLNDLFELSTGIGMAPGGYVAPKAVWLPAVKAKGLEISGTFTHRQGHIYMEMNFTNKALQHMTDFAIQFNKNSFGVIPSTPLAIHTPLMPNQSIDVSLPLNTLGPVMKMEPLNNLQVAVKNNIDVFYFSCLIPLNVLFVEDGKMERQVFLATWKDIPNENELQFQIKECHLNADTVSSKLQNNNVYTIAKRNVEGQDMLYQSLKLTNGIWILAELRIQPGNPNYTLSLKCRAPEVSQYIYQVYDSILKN
Sequence of Integrin beta-1 (Homo sapiens) + Integrin alpha-4 (Homo sapiens) (P05556 whole entry, looked up): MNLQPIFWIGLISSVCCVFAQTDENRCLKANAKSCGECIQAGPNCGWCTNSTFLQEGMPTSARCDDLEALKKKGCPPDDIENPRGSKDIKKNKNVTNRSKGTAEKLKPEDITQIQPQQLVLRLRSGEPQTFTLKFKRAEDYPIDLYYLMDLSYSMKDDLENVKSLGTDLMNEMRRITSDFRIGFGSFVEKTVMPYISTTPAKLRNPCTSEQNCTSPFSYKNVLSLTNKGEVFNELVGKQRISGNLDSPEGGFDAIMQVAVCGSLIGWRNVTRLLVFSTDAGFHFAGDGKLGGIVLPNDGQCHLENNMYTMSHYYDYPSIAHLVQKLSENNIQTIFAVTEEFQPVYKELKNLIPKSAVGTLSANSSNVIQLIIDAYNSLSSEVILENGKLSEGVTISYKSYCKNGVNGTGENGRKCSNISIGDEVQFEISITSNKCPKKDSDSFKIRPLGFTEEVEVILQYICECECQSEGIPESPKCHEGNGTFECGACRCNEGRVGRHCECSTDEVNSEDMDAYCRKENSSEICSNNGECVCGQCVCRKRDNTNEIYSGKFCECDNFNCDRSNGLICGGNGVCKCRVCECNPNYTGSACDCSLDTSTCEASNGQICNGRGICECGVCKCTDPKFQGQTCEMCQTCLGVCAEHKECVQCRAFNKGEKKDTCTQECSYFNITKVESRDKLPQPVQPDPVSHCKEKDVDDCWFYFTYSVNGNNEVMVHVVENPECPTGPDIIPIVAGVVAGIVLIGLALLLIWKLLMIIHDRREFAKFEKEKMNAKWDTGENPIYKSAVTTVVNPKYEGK
Sequence of Integrin beta-1 (Homo sapiens) + Integrin alpha-4 (Homo sapiens) (P13612 whole entry, looked up): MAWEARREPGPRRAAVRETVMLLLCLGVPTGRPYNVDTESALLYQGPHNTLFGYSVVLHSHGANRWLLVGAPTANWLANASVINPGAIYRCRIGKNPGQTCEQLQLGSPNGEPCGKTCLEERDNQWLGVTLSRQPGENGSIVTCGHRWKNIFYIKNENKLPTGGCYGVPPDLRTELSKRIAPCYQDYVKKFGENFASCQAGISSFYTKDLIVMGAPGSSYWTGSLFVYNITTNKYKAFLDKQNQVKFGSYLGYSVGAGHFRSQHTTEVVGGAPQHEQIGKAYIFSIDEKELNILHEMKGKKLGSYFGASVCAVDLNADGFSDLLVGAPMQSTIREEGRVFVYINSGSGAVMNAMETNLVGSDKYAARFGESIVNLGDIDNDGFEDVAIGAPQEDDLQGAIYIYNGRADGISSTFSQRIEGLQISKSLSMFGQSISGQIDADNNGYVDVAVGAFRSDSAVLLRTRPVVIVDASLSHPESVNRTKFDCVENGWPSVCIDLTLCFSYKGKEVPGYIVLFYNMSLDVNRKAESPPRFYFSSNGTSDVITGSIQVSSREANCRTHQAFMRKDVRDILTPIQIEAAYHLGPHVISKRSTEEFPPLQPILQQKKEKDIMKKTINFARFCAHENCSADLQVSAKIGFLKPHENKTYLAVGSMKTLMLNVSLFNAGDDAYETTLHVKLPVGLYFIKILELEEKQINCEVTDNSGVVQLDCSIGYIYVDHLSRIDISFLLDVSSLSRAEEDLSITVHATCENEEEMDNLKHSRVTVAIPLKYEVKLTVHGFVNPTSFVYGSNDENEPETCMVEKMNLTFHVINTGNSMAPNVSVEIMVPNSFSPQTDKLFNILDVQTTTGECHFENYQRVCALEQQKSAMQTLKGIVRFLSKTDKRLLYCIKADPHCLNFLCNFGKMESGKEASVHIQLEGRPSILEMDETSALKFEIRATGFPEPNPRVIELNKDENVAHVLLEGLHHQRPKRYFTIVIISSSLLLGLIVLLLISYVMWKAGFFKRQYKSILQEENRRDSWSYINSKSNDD

Cc1ccc(C(=O)NC(=S)NCCCN2CCOCC2)cc1
66.2%: double positive events [1]
inactive: vesicle binding response [1] 172% | inhibition [2] 5.49% | superoxide response (% of plate) [3] 96% | aptamer binding inhibition [4] 4% | response [5] 1.89% | inhibition [6] 4.05% | response [7] 5.81% | binding (% of control) [8] 103% | efflux inhibition (fraction of control) [9] -0.38 | inhibition [10] 13% | differentiation response [11] -0.82%

CCc1cc2c3c(c(=O)oc2cc1O)CCCC3
inactive: vesicle binding response [1] 257% | inhibition [2] -18.2% | superoxide response (% of plate) [3] 93.2% | aptamer binding inhibition [4] 1% | response [5] 1.88% | inhibition [6] -7.42% | response [7] 2.52% | binding (% of control) [8] 99.5% | efflux inhibition (fraction of control) [9] -0.21 | inhibition [10] 11% | differentiation response [11] 4%
67.8%: double positive events [1]

CC(=O)O[C@]1(C(C)=O)CC[C@H]2[C@@H]3C=C(C)C4=CC(=O)CC[C@]4(C)[C@H]3CC[C@@]21C
65.3%: double positive events [1]
inactive: vesicle binding response [1] 252% | inhibition [2] -0.27% | superoxide response (% of plate) [3] 95.9% | aptamer binding inhibition [4] 3% | response [5] -24.4% | inhibition [6] 1.74% | response [7] -0.81% | binding (% of control) [8] 101% | efflux inhibition (fraction of control) [9] 0.29 | inhibition [10] -2% | differentiation response [11] 7.82%

COc1cccc(OC)c1C(=O)NCCSC1CCCCC1
61.3%: double positive events [1]
inactive: vesicle binding response [1] 68.6% | inhibition [2] 1.59% | superoxide response (% of plate) [3] 85.2% | aptamer binding inhibition [4] 1% | response [5] 0.14% | inhibition [6] -3.95% | response [7] -0.98% | binding (% of control) [8] 104% | efflux inhibition (fraction of control) [9] -0.25 | inhibition [10] -5% | differentiation response [11] -16.3%

COc1ccc(C(=O)/C=C2/c3ccccc3CC(C)(C)N2C)cc1
59.8%: double positive events [1]
inactive: vesicle binding response [1] 124% | inhibition [2] 2.93% | superoxide response (% of plate) [3] 99% | aptamer binding inhibition [4] 3% | response [5] 23.7% | inhibition [6] -8.96% | response [7] -3.68% | binding (% of control) [8] 98.3% | efflux inhibition (fraction of control) [9] -0.25 | inhibition [10] 7% | differentiation response [11] -7.5%

CCc1cn([C@H]2C[C@H](O)[C@@H](CO)O2)c(=O)[nH]c1=O
inactive: vesicle binding response [1] 232% | inhibition [2] -0.33% | superoxide response (% of plate) [3] 95.6% | aptamer binding inhibition [4] -1% | response [5] 7.43% | inhibition [6] 3.19% | response [7] -0.71% | binding (% of control) [8] 100% | efflux inhibition (fraction of control) [9] -0.42 | inhibition [10] 16% | differentiation response [11] 1.64%
71.1%: double positive events [1]

CCn1c2ccccc2c2cc(CC(N)=O)ccc21
60.8%: double positive events [1]
inactive: vesicle binding response [1] 153% | inhibition [2] 20.2% | superoxide response (% of plate) [3] 92.7% | aptamer binding inhibition [4] -1% | response [5] -19.5% | inhibition [6] 1.51% | response [7] -10.1% | binding (% of control) [8] 103% | efflux inhibition (fraction of control) [9] 0.04 | inhibition [10] 5% | differentiation response [11] -0.06%

Cc1nc2ccc(Br)cn2c1NC(C)(C)C
inactive: GFP response vs DMSO [12] 98.4% | GFP response relative to DMSO [13] 96.2% | GFP response vs DMSO [14] 100% | GFP response, % of DMSO [15] 97.6% | GFP response, % of DMSO [16] 102%

CC(C)CC(=O)OC1C(N2CCOCC2)c2c(ccc(/C=C/C(=O)N3CCOCC3)c2O)OC1(C)C (configuration not stated)
active: response [5] 84.7% | differentiation response [11] 53.6%
57.1%: double positive events [1]
inactive: vesicle binding response [1] 158% | inhibition [2] -3.16% | superoxide response (% of plate) [3] 101% | aptamer binding inhibition [4] -1% | inhibition [6] 35% | response [7] -2.63% | binding (% of control) [8] 108% | efflux inhibition (fraction of control) [9] 0.37 | inhibition [10] 5%

O=C1c2ccccc2C(=O)C1c1ccccc1
67%: double positive events [1]
inactive: vesicle binding response [1] 512% | inhibition [2] 3.14% | superoxide response (% of plate) [3] 95.2% | aptamer binding inhibition [4] 7% | response [5] -32.5% | inhibition [6] -6.92% | response [7] -0.31% | binding (% of control) [8] 102% | efflux inhibition (fraction of control) [9] 0 | inhibition [10] 4% | differentiation response [11] -5.97%

CN1CCc2cccc3c2[C@@H]1Cc1ccc(O)c(O)c1-3
61%: double positive events [1]
inactive: vesicle binding response [1] 194% | inhibition [2] -38.6% | superoxide response (% of plate) [3] 93.1% | aptamer binding inhibition [4] 11% | response [5] 26.8% | inhibition [6] 6.55% | response [7] -9.4% | binding (% of control) [8] 100% | efflux inhibition (fraction of control) [9] -0.09 | inhibition [10] -20% | differentiation response [11] 5.85%

CC1(C)C2CCC1(C(=O)O)c1nc3ccccc3nc12 (configuration not stated)
inactive: vesicle binding response [1] 372% | inhibition [2] -1.12% | superoxide response (% of plate) [3] 72.9% | aptamer binding inhibition [4] 2% | response [5] -10.7% | inhibition [6] 6.26% | response [7] 0.59% | binding (% of control) [8] 100% | efflux inhibition (fraction of control) [9] 0.04 | inhibition [10] 20% | differentiation response [11] -6.96%
61.8%: double positive events [1]

Reference: PubChem BioAssay
